These results are taken from PubChem BioAssay AID463173 (ICCB-Longwood Screening Facility, Harvard Medical School, 2010).

SMILES strings stand for the structures. Among all 52,000 compounds or so, about 4,300 (8.3%) were called active. The full list was thinned out, with actives kept by preference. Values without a mark were called inactive. Cut-off read from the data, not from the text of the source: active = survival mostly below about 52% (no sharp cut-off); inactive = mostly above about 56%.

The subject of the assay is DeltatarO mutant. Kind of assay: growth inhibition of S. aureus wild type versus tarO mutant, primary screen, teichoic acid synthesis inhibitors, RN4220, OD600 (AID 463173). Conditions: OD600, 18 h, stronger effect = lower value, screened at 18.75 µg/mL (by protocol).
Take `O=C(CSc1nnc(-c2ccccc2)c(-c2ccccc2)n1)NC1CCCC1`: the survival was 77%. Next, `COc1ccc(CCNC(=O)CN(c2ccccc2)S(=O)(=O)N(C)C)cc1OC`: 62%; `CCOc1ccccc1CNC(=O)C1CCN(S(=O)(=O)c2ccc3c(ccn3C)c2)CC1`: 96%. As to `Cc1ccc(-n2nc(C)c3nc(CCC(=O)Nc4cccc(F)c4)c(=O)n(C)c32)cc1`, the survival is -5% (active). Regarding `CCOC(=O)c1cc2c(=O)n3ccccc3nc2n(CC(C)C)c1=NC(=O)c1c(-c2c(F)cccc2Cl)noc1C`, the survival is 165%. With `Cc1ccc2c(c1)c1c(c(=O)n(Cc3ccccc3)c(=O)n1Cc1cccc(F)c1)n2C`, the survival is 89%. Next, `COc1cc(OC)c(C2C=C(c3ccc(C)cc3)Nc3c(C(=O)Nc4ccccc4)cnn32)cc1OC` (centres undefined): 48%. With `CC(=O)c1ccc(NC(=O)C2CCN(S(=O)(=O)c3ccc4[nH]c5c(c4c3)CCCCC5)CC2)cc1`, the survival is 94%. With `COc1cc(Cl)c(C)cc1Nc1nc2ccccc2c2nnc(C)n12`, the survival is 124%. As for `Cc1cc(Cl)ccc1NC(=O)c1cccc(NC(=O)N2CCSc3ncccc32)c1`, the survival was 74%. As for `Cc1ccn2c(Nc3ccc(F)cc3)c(-c3ccccn3)nc2c1`, the survival was 105%.

As for `O=C(CSc1oc(-c2ccc(F)cc2)nc1S(=O)(=O)c1ccccc1)c1ccc(Cl)cc1`, the survival was 55%.

Regarding `CC(C)CCNC(=O)c1ccc(Cn2c(SCC(N)=O)nc3ccccc3c2=O)cc1`, the survival is 46% (active).

For `COc1ccc(CNc2oc(-c3ccc(COc4ccccc4C)o3)nc2C#N)cc1`, the survival is 50%. The same measure for `COCCCn1c(=O)c2sccc2n2c(CCCC(=O)Nc3ccc(F)c(F)c3)nnc12`: 83%. As to `Cc1cc(C)n(-c2nc3cc(Cl)ccc3nc2N2CCN(c3cccc(C)c3C)CC2)n1`, the survival is -6% (active). Consider `COc1ccc(-n2c(-c3ccco3)nc3c(cnn3-c3ccc(C)cc3)c2=O)cc1`, for which the survival is 73%. Regarding `COc1ccc2nc3sc(C(=O)NCCc4ccc(Cl)cc4)cc3cc2c1`, the survival is 103%. As to `CC(C)Oc1ccc(CNC(=O)c2ccccc2NC(=O)c2nsc3ccccc23)cc1`, the survival was 122%. Next, `O=C(NCCc1ccccc1)c1ccc(Cn2c(=O)c3cccn3c3cccnc32)cc1`: 51%; `Cc1cccc(C(=O)Nc2nnc(S(=O)(=O)N3c4ccccc4CC3C)s2)c1` (centres undefined): 16% (active). `COc1ccc(C)cc1N(C)C(=O)CCc1nc(-c2ccccc2F)no1`: the survival was 45%. As to `Cc1ccc(C2c3c(-c4ccccc4O)n[nH]c3C(=O)N2CCCO)cc1` (centres undefined), the survival is 58%. As for `COc1cccc(C2CC(=O)Nc3c2c(=O)n(C)c2nc4ccccc4n32)c1` (centres undefined), the survival was 67%. Next, `O=C(Oc1ccccc1Cl)c1cc(-c2ccc3c(c2)OCCO3)on1`: -2% (active); `CCCc1noc2c1C1=NNC(=O)C1C(C)(C)C2` (centres undefined): 76%; `CC(=O)c1cccc(Nc2ncnc3c2cnn3-c2cccc(Cl)c2)c1`: 102%. Regarding `Cc1ccc(C)c(NS(=O)(=O)c2cc3c(cc2Cl)NC(=O)CO3)c1`, the survival is 85%.

Consider `COc1ccccc1/C=C/c1nc(C#N)c(NC2CCCCC2)o1`, for which the survival was 85%.

`CCOCCc1nn2c(=O)cc(COC(=O)c3ccc(NC(=O)C4CCCCC4)cc3)nc2s1`: the survival is 70%. Next, `CCOC(=O)c1cnc2c(C)cc(Cl)cc2c1NCCc1ccc(OC)c(OC)c1`: 31% (active).

As for `COc1ccc(CCNc2nc(-c3ccc(OC)c(OC)c3)cc(C(F)(F)F)n2)cc1OC`, the survival is 4% (active). As for `CC(C)(C)C1CCc2nc(NC(=O)Cc3ccc(Cl)cc3)sc2C1` (centres undefined), the survival is 18% (active). Take `CCOC(=O)C1=C(C)N=C2SCCC(=O)N2C1c1ccc(OCc2ccccc2)c(OC)c1` (centres undefined): the survival is 133%. `CCc1nnc(SCc2c(F)cccc2Cl)c2cc3sccc3n12`: the survival was 94%. In the case of `Cc1cc(C)cc(NC(=O)N2CCN(c3cc(-c4noc(C)n4)ccc3C)CC2)c1`, the survival was 87%. Consider `Nc1nonc1/C(=N/O)N1CCCC1`, for which the survival was 113%. For the compound `Cc1cccc(CC2C(=O)Nc3ccccc32)c1` (centres undefined), the survival was 87%.

`CCCNC(=O)CSc1c2c(nc3ccc(Cl)cc13)CCCC2`: the survival is 62%. With `Cn1nc(C(=O)N2CCN(c3ccccc3)CC2)c2c1-c1ccccc1S(=O)(=O)C2`, the survival is 51%. Next, `Cc1sc(-n2c(C)cc(/C=C(\C#N)C(=O)NCc3ccco3)c2C)c(C#N)c1C`: 84%; `CCOC(=O)C1=C(C)NC(=O)NC1C1CC=CCC1` (centres undefined): 111%; `COc1ccc(Nc2nc(-c3ccc(C)cc3)nc3ccccc23)c(OC)c1`: 75%.

On to `CCOc1ccccc1NC(=O)c1ccc2c(c1)CCN2S(C)(=O)=O`, for which the survival was 75%. With `CCc1ccc(NC(=O)CCCn2nc(C)c3c(C)n(-c4ccccc4)nc3c2=O)cc1`, the survival was 81%. On to `COC(=O)c1ccccc1NC(=O)C1=C(C)C(=O)OC12CCCCCC2`, for which the survival is 84%.

As for `CCc1ccccc1Nc1sc(C(=O)c2cccc(OC)c2)c(N)c1S(=O)(=O)c1ccccc1`, the survival was 72%.

As for `Cc1ccc(NC(=O)CN2C(=O)c3ccccc3Sc3ccc(C(=O)N4CCCC4)cc32)cc1`, the survival is 76%. On to `Cc1ccc2oc(C(=O)Nc3sc4c(c3C(=O)NCc3ccccc3)CCCC4)cc(=O)c2c1`, for which the survival is 66%. Regarding `CCn1cc(C(=O)NCc2ccc(Cl)cc2)c(=O)c2cc(S(=O)(=O)N3CCc4ccccc4C3)ccc21`, the survival is 64%. Turning to `CCOc1ccccc1NC(=O)N(Cc1ccc(C)o1)C1CCN(C(C)=O)CC1`, the survival was 101%. On to `Cc1ccccc1C(=O)Nc1ccc(C(=O)OCc2cc(=O)n3c4c(sc3n2)CCCC4)cc1`, for which the survival was 118%. As for `CCN(CCCNC(=O)c1cc2cc3ccc(OC)cc3nc2s1)c1cccc(C)c1`, the survival was 83%. With `C=CCc1c(C)nc2nc(SCC(=O)Nc3ccc(C)c(C)c3)nn2c1C`, the survival is 75%. The same measure for `O=C(CSc1nc2c(oc3ccccc32)c(=O)[nH]1)Nc1cccc(Cl)c1`: 37% (active). The same measure for `CCc1ccc(Cn2nnc(C(=O)Nc3ccc(C)cc3)c2N)cc1`: 133%; for `COc1ccc(-c2[nH]ncc2C(=O)NCc2cccc(Cl)c2)cc1`: 62%; for `O=C(NCCCc1nc2ccccc2n1Cc1ccccc1Cl)c1ccco1`: 66%. `COc1ccc(C2Nc3ccccc3-c3nnc(SC)nc3O2)cc1C` (centres undefined): the survival is 67%. Take `CCOc1ccc(CCNC(=O)c2sc3nc4n(c(=O)c3c2C)CCCC4)cc1`: the survival was 75%.

For the compound `O=C(NCc1ccccc1Cl)NCc1noc2ccccc12`, the survival was 45%. The same measure for `CCOc1ccccc1-c1noc(CCCC(=O)Nc2cccc(C(F)(F)F)c2)n1`: 61%. The same measure for `COc1ccc(-c2noc(CCC(=O)Nc3ccc(C(F)(F)F)cc3)n2)cc1`: 86%. As to `O=C(NCCc1ccc(Cl)cc1)c1ccc(CSCc2ccc(Cl)cc2)o1`, the survival is 83%. For the compound `Cc1ccccc1-c1noc(-c2cccnc2NCc2ccco2)n1`, the survival is 52%. Regarding `COc1cccc(-n2c(-c3ccco3)nc3c(cnn3-c3ccc(C)cc3)c2=O)c1`, the survival is 52% (active). The same measure for `COc1ccc(CN(Cc2ccco2)C(=O)c2ccccc2F)cc1`: 74%; for `Cc1cc(C)cc(NC(=O)C2CCN(S(=O)(=O)c3ccc4c(c3)oc(=O)n4C)CC2)c1`: 95%; for `Cc1cccnc1Nc1nc(-c2cccnc2)cs1`: 48%. The same measure for `COc1ccc(NC(=O)CSc2nc3ccccc3n2CC(=O)NCc2ccc(F)cc2)cc1`: -5% (active).

Turning to `Cc1c(/C=C(\C#N)C(=O)Nc2cccc(Cl)c2)c2ccccc2n1Cc1ccccc1Cl`, the survival was 123%. The same measure for `CC(=O)Nc1nc(SCc2ccccc2Cl)n[nH]1`: 91%.

Consider `CCOC(=O)c1c(SCC(=O)Nc2nc3ccc(C)cc3s2)nc(=O)[nH]c1C`, for which the survival was 70%. `COc1cccc(CNC(=O)c2ccc3c(Cl)c4c(nc3c2)CCCC4)c1`: the survival is 49% (active). The same measure for `O=C(Nc1ccc(F)c(F)c1)c1cc(S(=O)(=O)NC2CCCCCC2)ccc1F`: 54%; for `CCN(CC)S(=O)(=O)c1ccc2c(c1)N(CC(=O)Nc1cccc(C)c1C)C(=O)C1CCCN21` (centres undefined): -2% (active); for `COc1ccc(CN(Cc2ccco2)C(=O)COc2ccccc2Cl)cc1`: 51%.

Turning to `CCOC(=O)N1CCN(Cc2nc3cc(NC(=O)C(C)C)ccc3n2C(C)C)CC1`, the survival was 68%. As to `CCCC(=O)Nc1nnc(CCC)s1`, the survival is 80%.

Consider `O=C(CSc1ncc2c(n1)-c1cc(Cl)ccc1N(Cc1ccccc1)S2(=O)=O)NCc1ccccc1`, for which the survival is 89%.

With `Clc1ccc(CNc2ncnc3onc(-c4ccc(Cl)cc4)c23)cc1`, the survival is 133%. As to `CCCCOC(=O)/C(C#N)=C/c1ccc(-c2ccc(Br)cc2)o1`, the survival was 68%. `N#CC1=C2SCN(C3CCCCC3)CN2C(=O)CC1c1ccc(Cl)cc1` (centres undefined): the survival is 91%.

Turning to `COc1cccc(N2CCN(C(=O)Cn3c(-c4cccs4)cc4ccccc43)CC2)c1`, the survival was 104%. Turning to `Cc1ccccc1NC(=O)c1sc2nc(-c3ccncc3)ccc2c1N`, the survival is 39%. As for `CCc1ccc(CN(Cc2ccco2)C(=O)COc2ccc(Cl)c(C)c2)cc1`, the survival was 38% (active). On to `CC1=CC(C)C(/C=N/N=C(N)N)C(C)C1` (centres undefined), for which the survival was 71%. Turning to `COc1ccc(C)cc1-n1c(-c2ccc(C)cc2)cc2c1CC(C)(C)CC2=O`, the survival is 114%. Turning to `Cc1cccc(N2CC(c3nc4ccccc4n3CCC3CCCCC3)CC2=O)c1` (centres undefined), the survival is 31% (active). In the case of `NC(=O)c1cc(S(=O)(=O)NCC2CCC(C(=O)Nc3ccc(Cl)cc3)CC2)cs1` (centres undefined), the survival was 66%. Regarding `CCOC(=O)c1ccc(NC(=O)CCCc2nc(-c3cc(OC)c(OC)c(OC)c3)no2)cc1`, the survival is 44% (active). The same measure for `Cc1ccc2nc(SCc3nc(-c4ccccc4C)no3)[nH]c2c1`: 25% (active); for `CCOc1cc(C(=O)Nc2cccc(-c3nc4ccccc4o3)c2)cc(OCC)c1OCC`: 51%; for `Cc1ccc(N2CCN(C(=O)C3CCN(S(=O)(=O)c4ccc5c(c4)oc(=O)n5C)CC3)CC2C)cc1` (centres undefined): 109%.
